The campaign covered roughly 69,000 compounds. About 8,600 (12%) showed an effect of 50% or more. This is one part of a sample in which strong results are shown more often than they occur.
System: Plasmodium berghei
Assay: Screen against P. berghei liver stage (PbLuc), transformed with Luciferase, at 10uM
Type: functional, HepG2
Details: tested at 10 uM

Going from `O=C(Nc1ccccc1)N1C[C@@H]2CC[C@H]1CN(Cc1ccccc1)C2` to `CC(C)n1cc(C(=O)NC2CN3CCC2CC3)c2ccccc21` (stereo not given), the INHIBITION rises from 32.5% to 50.8%.

`COc1cc(NC2CCCN(c3ncccc3C#N)C2)cc(OC)c1` (stereo not given) and `COc1ccc(C(=O)C2CCCN(c3cc(C#N)ccn3)C2)cc1OC` (stereo not given) are the same in INHIBITION: 42.1% for the first, 42.1% for the second.

First: CN(C(=O)c1cccc(NCc2cccs2)c1)C(C1CC1)C1CC1
Second: CN(C(=O)c1cccc(NCC(=O)O)c1)C(C1CC1)C1CC1
The INHIBITION of the first is higher: 64.8% for the first, 44.8% for the second.

Compared with `COC(C)c1cccc(NCc2ccsc2)c1` (stereo not given), `COC(C)c1cccc(NCc2cccs2)c1` (stereo not given) is higher in INHIBITION: 32.8% for the first, 50.1% for the second.

Compared with `CN1CCc2ccc(NCc3cccs3)cc2C1=O`, `Cc1cccc(CNC2CC(=O)N(CCc3cccc(Cl)c3)C2)n1` (stereo not given) is higher in INHIBITION: -99.6% for the first, -13% for the second.

Going from `COC(C)c1cccc(NCc2cccc(O)c2)c1` (stereo not given) to `Cn1c(=O)n(C)c2cc(NS(=O)(=O)Cc3cccc(F)c3)ccc21`, the INHIBITION rises from -52.4% to 18.6%.

Compared with `Cc1n[nH]c2nc(-c3cccc(Cl)c3)cc(C(=O)O)c12`, `Cc1nc(CNC2CC(=O)N(CCc3cccc(Cl)c3)C2)c[nH]1` (stereo not given) is higher in INHIBITION: -1.99% for the first, 43.4% for the second.

Compared with `O=C1CC2(CCSC2)C(=O)N1Cc1coc(-c2ccc(F)cc2)n1` (stereo not given), `Cc1ncc(CNC2CC(=O)N(CCc3ccc(F)cc3)C2)n1C` (stereo not given) is higher in INHIBITION: -19.7% for the first, 14.5% for the second.

Going from `CCn1cc(C(=O)NC2CCN(S(C)(=O)=O)CC2)c2ccccc21` to `COCCn1ccc2c(C(=O)NC3CN4CCC3CC4)cccc21` (stereo not given), the INHIBITION rises from 2.37% to 63.8%.

Compared with `Cn1ccc2ccc(C(=O)NC3CCOC(C)(C)C3)cc21` (stereo not given), `CC(C)n1ccc2ccc(C(=O)NC3CN4CCC3CC4)cc21` (stereo not given) is higher in INHIBITION: 11.7% for the first, 58.2% for the second.

First: CC(C)n1ccc2c(C(=O)NC3CN4CCC3CC4)cccc21 (stereo not given)
Second: Cn1ccc2c(C(=O)NC3CN4CCC3CC4)cccc21 (stereo not given)
The INHIBITION of the first is higher: 50.8% for the first, 32.2% for the second.

Going from `COCCn1ccc2c(C(=O)NC(C)C)cccc21` to `COCCn1ccc2c(C(=O)O)cccc21`, the INHIBITION rises from 1.8% to 17.7%.

Going from `CC(C)n1cc(C(=O)NC2CCS(=O)(=O)C2)c2ccccc2c1=O` (stereo not given) to `COCCn1cc(C(=O)Nc2nc3c(s2)CCC3)c2ccccc21`, the INHIBITION rises from 11.1% to 45.5%.

First: CC(C)n1ccc2cc(C(=O)Nc3nc[nH]n3)ccc21
Second: CC(C)Oc1ncccc1CNC(=O)c1ccccn1
The INHIBITION of the first is higher: -22.4% for the first, -48.4% for the second.

First: Cc1c(NC(=O)NC2CN3CCC2CC3)cccc1C(=O)N1CCCC1 (stereo not given)
Second: Cc1cc(NC(=O)C2CCCN(C(=O)NCC(C)C)C2)ccn1 (stereo not given)
The INHIBITION of the first is higher: 21.5% for the first, -15.8% for the second.

Going from `CCCc1nc(NCC(=O)N2CCOCC2)c2c(n1)c(C)nn2CC` to `Cc1noc(C)c1CCC(=O)N1CCCN(C)CC1`, the INHIBITION falls from 45.8% to 1.7%.

Going from `CSCc1cccc(S(=O)(=O)N2CCCCC2)c1` to `COc1ccccc1CCNS(=O)(=O)N1CCOCC1`, the INHIBITION falls from 37.5% to 8.38%.

First: O=C1N(C2CCOCC2)CCCC12CCN(c1ncccc1Cl)C2 (stereo not given)
Second: Cc1cnc(N2CCCC3(CCOCC3)C2)nc1
The INHIBITION of the first is higher: 12% for the first, -22.1% for the second.

First: Nc1ncc(CN2CCC(O)(c3ccccc3F)CC2)cn1
Second: O=S(=O)(NCCc1ccccc1F)N1CCOCC1
The INHIBITION of the first is lower: 31.5% for the first, 53.8% for the second.

Going from `CC(NC(=O)c1ccc(Cl)cc1)c1nnc(SCC(N)=O)n1C` (stereo not given) to `NC(=O)c1nnn(-c2ccc(Cl)cc2)n1`, the INHIBITION falls from 12.315% to -27.1%.

First: Cn1nccc1-c1cnc2n1CCNC21CCN(C(=O)C2(C)CC2)CC1
Second: Cc1cccc(CN2CC3(CCN(C(N)=O)CC3)OCC2=O)n1
The INHIBITION of the first is higher: 13.1% for the first, 7.53% for the second.

Compared with `Cc1cnc(CNC(=O)N(CCCO)C2CCc3ccccc32)s1` (stereo not given), `COCCn1cc(CC(=O)Nc2nc3c(s2)CCC3)c2ccccc21` is lower in INHIBITION: 38.5% for the first, -51.3% for the second.

Going from `CC(=O)N1CC[C@H]2OCC[C@@]2(C(=O)NCc2cnc(C)cn2)C1` to `Cc1nnc([C@@]23CCO[C@@H]2CCN(Cc2scnc2C)C3)o1`, the INHIBITION falls from 42.1% to 10.4%.

First: O=C(NCCN1C(=O)c2ccccc2C1=O)c1scnc1Cl
Second: N#Cc1c(Cl)nsc1NCCCN1C(=O)COc2ccccc21
The INHIBITION of the first is lower: 19.4% for the first, 62.4% for the second.

Going from `COCCn1ccc2c(C(=O)Nc3nc4c(s3)CCC4)cccc21` to `Cn1cccc1C(=O)NCc1ccnc(C2CCCOC2)n1` (stereo not given), the INHIBITION falls from 79.2% to 39.8%.

Compared with `CCn1ccnc1CN1CCN(CCC(=O)NC2CCCCC2)CC1`, `CCNC(=O)NCC1(CN2CCOCC2)CCCCC1` is higher in INHIBITION: -1.65% for the first, 11.9% for the second.

Going from `COCC(=O)N(Cc1ccc2cc[nH]c2c1)C1CC1` to `CCc1cc(C(=O)N2CC[C@@H](c3ccc4c(c3)OCO4)[C@H](O)C2)[nH]n1`, the INHIBITION falls from 10.9% to -5.22%.

Compared with `O=C1CC(NCc2ccncc2)CN1CCc1cccc(Cl)c1` (stereo not given), `O=C1CC(NCc2ncc[nH]2)CN1CCc1cccc(Cl)c1` (stereo not given) is lower in INHIBITION: 44.8% for the first, 39.9% for the second.

Going from `Cc1ncc(CNC2CC(=O)N(CCc3cccc(Cl)c3)C2)n1C` (stereo not given) to `Cc1nc[nH]c1CNC1CC(=O)N(CCc2cccc(Cl)c2)C1` (stereo not given), the INHIBITION falls from 60.5% to 53.9%.

Compared with `CN(C)c1ncc(CNC2CC(=O)N(CCc3cccc(Cl)c3)C2)s1` (stereo not given), `CCc1ncc(CNC2CC(=O)N(CCc3cccc(Cl)c3)C2)cn1` (stereo not given) is lower in INHIBITION: 53.9% for the first, -11.5% for the second.

Going from `COc1ccc(Cc2nnc(NC(=O)C3CC34CCC4)s2)cc1OC` (stereo not given) to `COc1ccc(C(=O)N2CCCC(C)C2)cc1F` (stereo not given), the INHIBITION rises from 17.75% to 28.5%.

Compared with `Cc1cc(O)nc(C2CCN(C(=O)CO)CC2)n1`, `Cn1[nH]c(C2CCCN(C(=O)CO)C2)cc1=O` (stereo not given) is lower in INHIBITION: 30.55% for the first, 29% for the second.

Compared with `COc1cccc(C(=O)C2CCCN(c3cc(C#N)ccn3)C2)c1` (stereo not given), `COc1ccc(C(=O)C2CCCN(c3cc(C#N)ccn3)C2)cc1F` (stereo not given) is higher in INHIBITION: 59.4% for the first, 63% for the second.

Compared with `COc1ccccc1C(=O)C1CCCN(c2cc(C#N)ccn2)C1` (stereo not given), `CNC(=O)c1ccnc(N2CCCC(COc3cccc(C)c3)C2)c1` (stereo not given) is higher in INHIBITION: 18.5% for the first, 47.2% for the second.

First: COCCN(C)CC(=O)N1CCCC2(CCC(=O)N(CC3CC3)C2)C1 (stereo not given)
Second: CN(C)c1cc(NCc2cnc3n2CCN(CC2CC2)CC3)ncn1
The INHIBITION of the first is higher: 29.4% for the first, 17.2% for the second.

Compared with `CC(C)(C)S(=O)(=O)c1ccc(N2CCC(n3ccnc3)CC2)cn1`, `CC(C(=O)NCC(C)(C)c1ccc2c(c1)OCO2)n1ccnc1` (stereo not given) is lower in INHIBITION: 34.5% for the first, 29.8% for the second.

Compared with `O=C1CN(c2ccc(CNC(=O)NCC3CCOC3)cc2)CCN1` (stereo not given), `CC(Cn1ccnc1)NC(=O)NCc1ccc2c(c1)OCCO2` (stereo not given) is lower in INHIBITION: 0.411% for the first, -9.76% for the second.

First: CCCc1nc(N2CC[C@@H](c3ccc4c(c3)OCO4)[C@H](O)C2)no1
Second: O[C@@H]1CN(c2nc3ccccc3o2)CC[C@H]1c1ccc2c(c1)OCO2
The INHIBITION of the first is lower: 19.4% for the first, 39.3% for the second.

First: O[C@@H]1CN(c2nc3ccccc3s2)CC[C@H]1c1ccc2c(c1)OCO2
Second: O[C@@H]1CN(c2cnc3ccccc3n2)CC[C@H]1c1ccc2c(c1)OCO2
The INHIBITION of the first is higher: 68.1% for the first, 60.1% for the second.

Compared with `CC(C)c1cc(C(=O)N2CC[C@@H](c3ccc4c(c3)OCO4)[C@H](O)C2)[nH]n1`, `CCc1ccc(C(=O)N2CCC(c3nncn3CC)CC2)s1` is lower in INHIBITION: 15.6% for the first, 9.14% for the second.

Compared with `COc1coc(C(=O)Nc2nc(C)cs2)cc1=O`, `COc1ccnc(NC(=O)c2cscc2C)c1` is lower in INHIBITION: 5.03% for the first, -28.3% for the second.

First: COCCN1CCc2ncc(CNc3cc(N(C)C)ncn3)n2CC1
Second: CN1CCc2ncc(CNc3cc(N(C)C)ncn3)n2CC1
The INHIBITION of the first is higher: 54.1% for the first, 21.6% for the second.

Compared with `Cc1nn(C)c(C)c1C1CCCN1C(=O)CCNS(C)(=O)=O` (stereo not given), `Cc1cc(C)n(C2CCCN(C(=O)CCCc3ccccn3)C2)n1` (stereo not given) is higher in INHIBITION: -37.7% for the first, 16.9% for the second.

Going from `Cc1ccsc1-c1nccn1CCN1CCCOC1=O` to `CN(C)C(=O)[C@@H]1C[C@@H]2[C@@H](CCN2Cc2nccs2)O1`, the INHIBITION rises from 20.8% to 44.5%.

Going from `Cc1cc(CCC(=O)Nc2nncs2)nc(C2CCCN2)n1` (stereo not given) to `Cc1cccnc1CC(C)Nc1nc(N)nc2c1CCNC2` (stereo not given), the INHIBITION rises from 5.11% to 65.7%.

Compared with `CN(C)c1ncccc1C(=O)N1CCCC1Cn1cccn1` (stereo not given), `CS(=O)(=O)N[C@@H]1CN(Cc2ccc3ncccc3c2)C[C@H]1O` is higher in INHIBITION: -21.5% for the first, 23.9% for the second.

Going from `N#Cc1ccc(NCCCN2C(=O)COc3ccccc32)nc1` to `N#Cc1cnc(NCCCN2C(=O)COc3ccccc32)c(Cl)c1`, the INHIBITION falls from 15.3% to -66.9%.

Going from `Cc1nnc2n1CCN(C(=O)c1ccn(-c3cccc(F)c3)n1)C2` to `CC1Cc2ccccc2N1C(=O)Cn1nc(-c2cccs2)ccc1=O` (stereo not given), the INHIBITION rises from -1.15% to 44.3%.

Going from `COc1ccc(Cl)cc1CCNC(=O)NCc1cnn(C)c1C` to `O=C(Nc1cc(CSCCO)ccn1)c1ccc(Cl)o1`, the INHIBITION rises from -9.35% to 38.3%.

Compared with `Cc1cscc1C(=O)Nc1cc(CSCCO)ccn1`, `CCOCCNC(=O)c1ccn(S(=O)(=O)c2ccc(C)cc2)c1` is lower in INHIBITION: 52.2% for the first, 13.5% for the second.

Going from `O=S(=O)(NCCc1ccccc1C(F)(F)F)N1CCOCC1` to `COc1ccccc1OCCNS(=O)(=O)N1CCOCC1`, the INHIBITION rises from 24.3% to 58.4%.

Going from `O=S(=O)(NCCc1cn2ccccc2n1)N1CCOCC1` to `CCC(NS(=O)(=O)N1CCOCC1)c1ccccc1OC` (stereo not given), the INHIBITION rises from 1.74% to 4.41%.

Compared with `CCNc1nc(-c2cccnc2)c(-c2ccnc(N3CCOCC3)n2)s1`, `Nc1nc2c(c(NCC(c3cccnc3)N3CCOCC3)n1)CCNC2` (stereo not given) is lower in INHIBITION: 39.7% for the first, 23.1% for the second.

Going from `N#Cc1c(N)nc2c(c1-c1cnc(N3CCCC3)nc1)COCC2` to `Cc1cccc(C)c1OCC(C)Nc1nc(N)nc2c1CCNC2` (stereo not given), the INHIBITION rises from -10.7% to 42.6%.

Compared with `Cc1ccc(S(=O)(=O)n2ccc(C(=O)NCC(F)(F)F)c2)cc1`, `CCNC(=O)CNC(=O)c1ccn(S(=O)(=O)c2ccc(C)cc2)c1` is lower in INHIBITION: 53.8% for the first, 2.69% for the second.

Source: ChEMBL document CHEMBL4513216, “Probing the Open Global Health Chemical Diversity Library for Multistage-Active Starting Points for Next-Generation Antimalarials” (ACS Infect Dis, 2020)
